Experimental data reported in the supplement of paper PMC6411743.
± gives the standard deviation of the averaged measurements. Of roughly 6,500 targets only a part is listed; those with the largest changes were picked by preference.

Experiments:
Test in all cases: NP40-soluble protein abundance relative to vehicle (solubility fold change) (ratio); higher = more soluble protein in presence of ATP
[1] = biological target: A0A075B6F5|F5GXR6|Q8IUG5|Q8IUG5-2 (UniProt Q8IUG5)
Procedure, shortened: (§1)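 In three independent experiments, Jurkat crude lysate made by Dounce homogenisation was treated for 10 min at room temperature and then 3 min at 37 °C with eight concentrations ranging from 0.1 to 10 mM. It was then solubilised with 0.8% NP40 plus benzonase for 60 min at 4 °C and ultracentrifuged. The supernatant was TMT-labelled for LC-MS/MS, and each value is the fold change against the detergent-processed vehicle for the same replicate, using vsn-normalised intensities.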

A0A087WTM7|P04114 = A0A087WTM7|P04114 (UniProt P04114)
Procedure, shortened: as §1

A0A087WV29|Q9H0A0 = biological target: T1, A0A087WV29|Q9H0A0 (UniProt Q9H0A0)
T1 sequence (whole entry): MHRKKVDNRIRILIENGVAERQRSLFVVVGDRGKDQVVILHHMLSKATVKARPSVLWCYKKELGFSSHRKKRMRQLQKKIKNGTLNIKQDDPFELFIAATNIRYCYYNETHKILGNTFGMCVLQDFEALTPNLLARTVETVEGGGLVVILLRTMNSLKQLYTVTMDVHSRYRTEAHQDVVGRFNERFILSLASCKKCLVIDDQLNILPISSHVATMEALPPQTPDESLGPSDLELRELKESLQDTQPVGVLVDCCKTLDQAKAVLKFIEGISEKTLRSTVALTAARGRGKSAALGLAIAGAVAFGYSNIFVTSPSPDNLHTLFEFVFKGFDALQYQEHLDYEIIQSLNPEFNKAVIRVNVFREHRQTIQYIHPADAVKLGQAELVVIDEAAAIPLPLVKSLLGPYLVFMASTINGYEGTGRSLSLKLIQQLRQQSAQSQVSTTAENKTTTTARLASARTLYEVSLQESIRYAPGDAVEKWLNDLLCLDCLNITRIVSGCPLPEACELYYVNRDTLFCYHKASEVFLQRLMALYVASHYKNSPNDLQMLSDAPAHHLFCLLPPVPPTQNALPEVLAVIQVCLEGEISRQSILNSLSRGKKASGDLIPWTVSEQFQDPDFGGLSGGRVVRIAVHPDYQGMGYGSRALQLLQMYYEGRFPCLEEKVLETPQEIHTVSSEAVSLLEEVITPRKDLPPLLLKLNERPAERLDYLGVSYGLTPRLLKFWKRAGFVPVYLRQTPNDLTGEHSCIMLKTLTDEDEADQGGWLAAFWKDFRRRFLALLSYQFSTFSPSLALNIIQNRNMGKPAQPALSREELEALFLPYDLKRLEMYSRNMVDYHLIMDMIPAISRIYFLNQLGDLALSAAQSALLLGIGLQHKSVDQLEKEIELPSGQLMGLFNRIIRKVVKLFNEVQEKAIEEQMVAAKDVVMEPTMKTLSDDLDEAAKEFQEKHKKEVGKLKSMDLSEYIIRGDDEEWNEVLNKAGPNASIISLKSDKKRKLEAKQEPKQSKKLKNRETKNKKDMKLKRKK
Procedure, shortened: as §1

[2] = biological target: T2, A0A087WVA8|Q8IWB9|Q8IWB9-2 (UniProt Q8IWB9)
T2 sequence (whole entry): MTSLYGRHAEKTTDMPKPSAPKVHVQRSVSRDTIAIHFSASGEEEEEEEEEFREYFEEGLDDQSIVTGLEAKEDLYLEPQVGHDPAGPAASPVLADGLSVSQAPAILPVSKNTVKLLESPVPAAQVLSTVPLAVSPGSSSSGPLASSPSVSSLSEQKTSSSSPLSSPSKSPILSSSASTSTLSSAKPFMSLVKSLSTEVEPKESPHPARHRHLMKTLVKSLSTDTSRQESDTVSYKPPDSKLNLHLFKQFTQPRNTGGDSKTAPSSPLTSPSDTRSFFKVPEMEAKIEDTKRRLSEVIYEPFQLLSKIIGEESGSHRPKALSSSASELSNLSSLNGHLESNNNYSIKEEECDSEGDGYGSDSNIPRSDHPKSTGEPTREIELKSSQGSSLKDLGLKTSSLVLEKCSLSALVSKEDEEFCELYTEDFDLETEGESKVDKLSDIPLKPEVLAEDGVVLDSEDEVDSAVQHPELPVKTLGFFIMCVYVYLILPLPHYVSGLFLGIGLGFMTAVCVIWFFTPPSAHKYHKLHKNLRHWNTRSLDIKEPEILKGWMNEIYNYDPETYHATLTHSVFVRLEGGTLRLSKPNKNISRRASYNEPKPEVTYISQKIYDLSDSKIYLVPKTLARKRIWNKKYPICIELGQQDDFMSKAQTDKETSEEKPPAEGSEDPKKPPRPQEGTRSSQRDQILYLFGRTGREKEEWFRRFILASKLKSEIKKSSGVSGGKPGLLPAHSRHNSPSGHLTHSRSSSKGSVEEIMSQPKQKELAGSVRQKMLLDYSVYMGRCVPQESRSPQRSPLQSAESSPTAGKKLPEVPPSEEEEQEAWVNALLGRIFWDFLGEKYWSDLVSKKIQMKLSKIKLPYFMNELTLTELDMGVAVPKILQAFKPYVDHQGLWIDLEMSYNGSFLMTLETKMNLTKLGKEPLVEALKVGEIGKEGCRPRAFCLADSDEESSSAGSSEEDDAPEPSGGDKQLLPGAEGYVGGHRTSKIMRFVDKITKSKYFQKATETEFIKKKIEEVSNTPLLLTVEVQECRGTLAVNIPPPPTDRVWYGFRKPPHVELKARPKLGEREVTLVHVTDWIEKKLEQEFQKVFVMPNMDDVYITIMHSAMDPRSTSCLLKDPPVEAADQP
Procedure, shortened: as §1

A0A087WWP8 = A0A087WWP8 (UniProt Q5VWQ0)
Procedure, shortened: as §1

A0A075B6F5|F5GXR6|Q8IUG5|Q8IUG5-2, sequence (Q8IUG5 whole entry, one chain of several): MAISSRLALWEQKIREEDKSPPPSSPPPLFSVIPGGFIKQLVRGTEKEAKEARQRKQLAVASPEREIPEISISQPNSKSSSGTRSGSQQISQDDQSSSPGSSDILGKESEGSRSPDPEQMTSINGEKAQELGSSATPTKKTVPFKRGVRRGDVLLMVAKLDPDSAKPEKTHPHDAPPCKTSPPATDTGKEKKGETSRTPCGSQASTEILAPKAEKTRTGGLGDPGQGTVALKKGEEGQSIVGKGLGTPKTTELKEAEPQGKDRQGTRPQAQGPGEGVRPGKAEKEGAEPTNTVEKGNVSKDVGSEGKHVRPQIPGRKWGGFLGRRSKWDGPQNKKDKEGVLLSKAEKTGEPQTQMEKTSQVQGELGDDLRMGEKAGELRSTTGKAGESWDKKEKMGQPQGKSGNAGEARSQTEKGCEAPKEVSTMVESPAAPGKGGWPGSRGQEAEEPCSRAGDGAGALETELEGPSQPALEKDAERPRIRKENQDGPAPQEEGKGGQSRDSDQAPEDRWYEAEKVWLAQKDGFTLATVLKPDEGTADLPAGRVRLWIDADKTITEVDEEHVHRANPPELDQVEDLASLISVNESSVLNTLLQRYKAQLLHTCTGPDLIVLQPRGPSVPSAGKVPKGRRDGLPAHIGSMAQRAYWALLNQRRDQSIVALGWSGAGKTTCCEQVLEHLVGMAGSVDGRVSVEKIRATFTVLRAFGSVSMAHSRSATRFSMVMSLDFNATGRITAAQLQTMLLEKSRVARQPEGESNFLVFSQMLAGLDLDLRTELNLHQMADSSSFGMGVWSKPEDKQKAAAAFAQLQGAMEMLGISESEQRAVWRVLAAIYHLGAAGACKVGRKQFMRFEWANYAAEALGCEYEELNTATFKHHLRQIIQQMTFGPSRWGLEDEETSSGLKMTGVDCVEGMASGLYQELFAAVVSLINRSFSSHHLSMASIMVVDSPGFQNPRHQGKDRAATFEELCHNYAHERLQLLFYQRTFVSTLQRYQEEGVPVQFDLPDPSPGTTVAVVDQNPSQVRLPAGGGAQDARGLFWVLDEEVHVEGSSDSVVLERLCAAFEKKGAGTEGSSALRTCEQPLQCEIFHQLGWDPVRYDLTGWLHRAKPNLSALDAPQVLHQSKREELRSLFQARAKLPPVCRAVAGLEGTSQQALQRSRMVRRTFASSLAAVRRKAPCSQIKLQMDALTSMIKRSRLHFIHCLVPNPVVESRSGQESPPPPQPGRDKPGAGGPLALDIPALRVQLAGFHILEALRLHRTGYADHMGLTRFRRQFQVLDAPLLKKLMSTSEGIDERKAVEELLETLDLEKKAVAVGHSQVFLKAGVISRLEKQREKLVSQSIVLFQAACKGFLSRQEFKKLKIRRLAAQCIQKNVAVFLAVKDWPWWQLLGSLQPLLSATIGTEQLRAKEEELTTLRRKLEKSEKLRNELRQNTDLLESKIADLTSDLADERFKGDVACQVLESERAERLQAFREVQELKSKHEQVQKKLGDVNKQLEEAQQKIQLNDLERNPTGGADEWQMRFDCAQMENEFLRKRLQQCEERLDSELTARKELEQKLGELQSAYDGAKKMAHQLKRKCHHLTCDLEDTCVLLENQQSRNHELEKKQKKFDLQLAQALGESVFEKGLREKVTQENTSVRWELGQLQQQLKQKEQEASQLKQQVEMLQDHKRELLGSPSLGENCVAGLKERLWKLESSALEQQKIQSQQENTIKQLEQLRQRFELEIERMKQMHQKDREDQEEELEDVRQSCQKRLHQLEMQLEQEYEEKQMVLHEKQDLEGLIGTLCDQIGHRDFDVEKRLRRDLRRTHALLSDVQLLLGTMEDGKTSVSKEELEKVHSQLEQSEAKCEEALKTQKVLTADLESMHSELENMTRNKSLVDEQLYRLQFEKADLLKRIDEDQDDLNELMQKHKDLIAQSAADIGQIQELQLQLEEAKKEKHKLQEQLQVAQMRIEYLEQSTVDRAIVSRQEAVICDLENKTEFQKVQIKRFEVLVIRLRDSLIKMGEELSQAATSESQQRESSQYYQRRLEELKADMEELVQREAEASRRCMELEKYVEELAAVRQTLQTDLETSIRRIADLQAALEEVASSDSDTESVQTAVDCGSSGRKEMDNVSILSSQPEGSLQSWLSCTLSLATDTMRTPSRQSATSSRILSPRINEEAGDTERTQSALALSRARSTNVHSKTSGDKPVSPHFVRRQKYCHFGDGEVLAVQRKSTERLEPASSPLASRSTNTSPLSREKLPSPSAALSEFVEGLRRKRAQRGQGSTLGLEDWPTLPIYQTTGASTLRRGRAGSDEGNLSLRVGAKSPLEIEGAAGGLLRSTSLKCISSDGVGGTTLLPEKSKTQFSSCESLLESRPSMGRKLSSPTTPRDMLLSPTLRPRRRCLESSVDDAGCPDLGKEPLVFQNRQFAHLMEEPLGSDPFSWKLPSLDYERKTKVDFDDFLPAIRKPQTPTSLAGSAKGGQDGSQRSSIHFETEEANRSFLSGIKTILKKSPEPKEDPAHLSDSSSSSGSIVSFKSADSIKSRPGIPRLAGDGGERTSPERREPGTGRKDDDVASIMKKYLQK
A0A087WWP8, sequence (Q5VWQ0 whole entry): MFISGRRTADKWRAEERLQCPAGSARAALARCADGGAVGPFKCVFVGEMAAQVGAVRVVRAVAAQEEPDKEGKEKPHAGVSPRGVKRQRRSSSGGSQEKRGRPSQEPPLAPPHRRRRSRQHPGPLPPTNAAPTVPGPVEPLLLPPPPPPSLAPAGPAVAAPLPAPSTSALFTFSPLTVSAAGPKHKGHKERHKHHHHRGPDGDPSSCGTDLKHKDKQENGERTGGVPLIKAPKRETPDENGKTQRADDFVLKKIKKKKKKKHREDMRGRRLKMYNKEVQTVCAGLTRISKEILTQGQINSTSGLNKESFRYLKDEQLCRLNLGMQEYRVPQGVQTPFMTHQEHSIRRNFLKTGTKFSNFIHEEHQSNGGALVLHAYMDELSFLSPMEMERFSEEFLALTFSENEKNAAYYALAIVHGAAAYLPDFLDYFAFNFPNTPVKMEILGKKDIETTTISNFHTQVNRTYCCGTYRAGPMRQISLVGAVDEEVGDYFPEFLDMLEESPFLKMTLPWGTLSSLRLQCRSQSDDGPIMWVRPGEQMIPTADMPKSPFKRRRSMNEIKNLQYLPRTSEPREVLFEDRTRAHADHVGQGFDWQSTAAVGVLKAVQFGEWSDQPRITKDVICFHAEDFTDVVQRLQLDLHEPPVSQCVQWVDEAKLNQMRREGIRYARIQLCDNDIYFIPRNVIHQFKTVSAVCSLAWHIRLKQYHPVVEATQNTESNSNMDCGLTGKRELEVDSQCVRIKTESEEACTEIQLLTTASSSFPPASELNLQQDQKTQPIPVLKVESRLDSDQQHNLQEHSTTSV

## Nc1ncnc2c1ncn2[C@@H]1O[C@H](COP(=O)(O)OP(=O)(O)OP(=O)(O)O)[C@@H](O)[C@H]1O [adenosine triphosphate]
[1]; concentration: 1mM
  NP40-soluble protein abundance: 0.986 ± 0.023
[1]; concentration: 2mM
  NP40-soluble protein abundance: 0.927 ± 0.014
[1]; concentration: 4mM
  NP40-soluble protein abundance: 1.1 ± 0.016
[1]; concentration: 6mM
  NP40-soluble protein abundance: 1.06 ± 0.022
[1]; concentration: 8mM
  NP40-soluble protein abundance: 1.14 ± 0.13
[1]; concentration: 10mM
  NP40-soluble protein abundance: 1.18 ± 0.18
A0A087WTM7|P04114; concentration: 1mM
  NP40-soluble protein abundance: 1.09 ± 0.039
A0A087WTM7|P04114; concentration: 2mM
  NP40-soluble protein abundance: 1.05 ± 0.029
A0A087WTM7|P04114; concentration: 4mM
  NP40-soluble protein abundance: 0.98 ± 0.11
A0A087WTM7|P04114; concentration: 6mM
  NP40-soluble protein abundance: 0.965 ± 0.086
A0A087WTM7|P04114; concentration: 8mM
  NP40-soluble protein abundance: 0.976 ± 0.082
A0A087WTM7|P04114; concentration: 10mM
  NP40-soluble protein abundance: 0.989 ± 0.074
A0A087WV29|Q9H0A0; concentration: 1mM
  NP40-soluble protein abundance: 1.2 ± 0.1
A0A087WV29|Q9H0A0; concentration: 2mM
  NP40-soluble protein abundance: 1.37 ± 0.1
A0A087WV29|Q9H0A0; concentration: 4mM
  NP40-soluble protein abundance: 1.59 ± 0.11
A0A087WV29|Q9H0A0; concentration: 6mM
  NP40-soluble protein abundance: 1.69 ± 0.18
A0A087WV29|Q9H0A0; concentration: 8mM
  NP40-soluble protein abundance: 2.15 ± 0.14
A0A087WV29|Q9H0A0; concentration: 10mM
  NP40-soluble protein abundance: 2.32 ± 0.22
[2]; concentration: 1mM
  NP40-soluble protein abundance: 1.02 ± 0.043
[2]; concentration: 2mM
  NP40-soluble protein abundance: 0.975 ± 0.072
[2]; concentration: 4mM
  NP40-soluble protein abundance: 0.984 ± 0.062
[2]; concentration: 6mM
  NP40-soluble protein abundance: 0.982 ± 0.024
[2]; concentration: 8mM
  NP40-soluble protein abundance: 0.973 ± 0.07
[2]; concentration: 10mM
  NP40-soluble protein abundance: 0.993 ± 0.052
A0A087WWP8; concentration: 1mM
  NP40-soluble protein abundance: 1.48 ± 0.058
A0A087WWP8; concentration: 2mM
  NP40-soluble protein abundance: 1.53 ± 0.045
A0A087WWP8; concentration: 4mM
  NP40-soluble protein abundance: 1.61 ± 0.043
